Assay results as given in PubChem BioAssay AID1159580 (chemical genetic matrix, 2015).
Values joined by “and” are separate entries in the source; they are usually repeats but may differ in a detail not shown here. Equal entries are not always repeated. About 2,000 (36%) of roughly 5,500 compounds were called active. Not shown: some 18% with an inconclusive outcome. Rule as the data show it: active = normalized growth mostly below about 0.91 (no sharp cut-off); inconclusive = no clear call, values can overlap the other calls; inactive = mostly above about 0.92. Some of the results follow.

Test: chemical genetic growth profiling, strain panel (AID 1159580);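 also: tested at 20 µM; growth read once vehicle control cultures reached saturation at 30 °C; 1 = growth at the plate median or of vehicle wells; lower values mean less growth of the strain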
Details: growth OD
[1] = S. cerevisiae deletion strains, locus YJR075W, strain HOC1, hits give low values
[2] = S. cerevisiae deletion strains, locus YMR263W, strain SAP30, hits give low values
[3] = S. cerevisiae deletion strains, locus YNL153C, strain GIM3, hits give low values

Measured: normalized growth

NC1(C(=O)O)CCC1
inactive: S. cerevisiae deletion strains, locus YAL013W, strain DEP1, hits give low values 0.911 | S. cerevisiae deletion strains, locus YBR021W, strain FUR4, hits give low values 0.992 | S. cerevisiae deletion strains, locus YBR229C, strain ROT2, hits give low values 1.01 | S. cerevisiae deletion strains, locus YCL029C, strain bik1, hits give low values 0.997 | S. cerevisiae deletion strains, locus YDL035C, strain GPR1, hits give low values 0.956 | S. cerevisiae deletion strains, locus YDL074C, strain BRE1, hits give low values 0.836 | S. cerevisiae deletion strains, locus YDL101C, strain DUN1, hits give low values 0.992 | S. cerevisiae deletion strains, locus YDL134C, strain PPH21, hits give low values 1.01 | S. cerevisiae deletion strains, locus YDL185W, strain tfp1, hits give low values 0.974 | S. cerevisiae deletion strains, locus YDL192W, strain arf1, hits give low values 0.974 | S. cerevisiae deletion strains, locus YDR101C, strain arx1, hits give low values 0.966 | S. cerevisiae deletion strains, locus YDR150W, strain NUM1, hits give low values 1 | S. cerevisiae deletion strains, locus YDR162C, strain NBP2, hits give low values 0.99 | S. cerevisiae deletion strains, locus YDR318W, strain mcm21, hits give low values 0.963 | S. cerevisiae deletion strains, locus YDR388W, hits give low values 0.988 | S. cerevisiae deletion strains, locus YDR502C, strain sam2, hits give low values 0.936 | S. cerevisiae deletion strains, locus YEL061C, strain CIN8, hits give low values 1 | S. cerevisiae deletion strains, locus YER110C, hits give low values 0.959 | S. cerevisiae deletion strains, locus YER155C, strain BEM2, hits give low values 1.03 | S. cerevisiae deletion strains, locus YER167W, strain BCK2, hits give low values 0.952 | S. cerevisiae deletion strains, locus YGL078C, strain dbp3, hits give low values 0.996 | S. cerevisiae deletion strains, locus YGL086W, strain mad1, hits give low values 0.955 | S. cerevisiae deletion strains, locus YGL248W, strain PDE1, hits give low values 1.01 | S. cerevisiae deletion strains, locus YGR078C, strain PAC10, hits give low values 0.868 | S. cerevisiae deletion strains, locus YGR135W, strain pre9, hits give low values 0.915 | S. cerevisiae deletion strains, locus YGR252W, strain gcn5, hits give low values 0.894 | S. cerevisiae deletion strains, locus YHR030C, strain SLT2, hits give low values 0.996 and 1 | S. cerevisiae deletion strains, locus YHR079C, strain IRE1 (second series), hits give low values 0.982 | S. cerevisiae deletion strains, locus YHR079C, strain IRE1, hits give low values 1.01 | S. cerevisiae deletion strains, locus YHR094C, strain hxt1, hits give low values 0.992 | S. cerevisiae deletion strains, locus YHR129C, strain ARP1, hits give low values 0.971 | S. cerevisiae deletion strains, locus YHR200W, strain rpn10, hits give low values 0.968 | S. cerevisiae deletion strains, locus YIL066C, strain RNR3, hits give low values 0.966 | S. cerevisiae deletion strains, locus YIL073C, strain SPO22, hits give low values 0.895 | S. cerevisiae deletion strains, locus YIL125W, strain kgd1, hits give low values 0.996 | S. cerevisiae deletion strains, locus YIR030C, strain dcg1, hits give low values 0.988 | S. cerevisiae deletion strains, locus YJL095W, strain BCK1, hits give low values 0.88 and 0.998 | S. cerevisiae deletion strains, locus YJL134W, strain LCB3, hits give low values 0.997 | S. cerevisiae deletion strains, locus YJL168C, strain set2, hits give low values 0.978 | S. cerevisiae deletion strains, locus YJL187C, strain SWE1 (second series), hits give low values 0.997 | S. cerevisiae deletion strains, locus YJR066W, strain TOR1, hits give low values 0.932 | [1] 0.891 | S. cerevisiae deletion strains, locus YKL009W, strain mrt4, hits give low values 0.98 | S. cerevisiae deletion strains, locus YKL068W, hits give low values 0.996 | S. cerevisiae deletion strains, locus YKL085W, strain MDH1 (second series), hits give low values 1.01 | S. cerevisiae deletion strains, locus YKL085W, strain MDH1, hits give low values 1.01 | S. cerevisiae deletion strains, locus YKL190W, strain CNB1, hits give low values 0.981 | S. cerevisiae deletion strains, locus YKR001C, strain vps1, hits give low values 0.92 | S. cerevisiae deletion strains, locus YLR039C, strain RIC1, hits give low values 0.991 | S. cerevisiae deletion strains, locus YLR058C, strain SHM2, hits give low values 1.01 | S. cerevisiae deletion strains, locus YLR102C, strain apc9, hits give low values 0.986 | S. cerevisiae deletion strains, locus YLR113W, strain HOG1, hits give low values 0.996 | S. cerevisiae deletion strains, locus YLR262C, strain YPT6, hits give low values 1.1 | S. cerevisiae deletion strains, locus YLR268W, strain sec22, hits give low values 0.951 | S. cerevisiae deletion strains, locus YLR330W, strain CHS5, hits give low values 1 | S. cerevisiae deletion strains, locus YLR342W, strain FKS1 (second series), hits give low values 0.955 | S. cerevisiae deletion strains, locus YLR371W, strain rom2, hits give low values 0.995 | S. cerevisiae deletion strains, locus YML016C, strain PPZ1, hits give low values 0.994 | S. cerevisiae deletion strains, locus YML032C, strain rad52, hits give low values 0.977 | S. cerevisiae deletion strains, locus YML124C, strain tub3, hits give low values 0.994 | S. cerevisiae deletion strains, locus YMR078C, strain ctf18, hits give low values 0.988 | S. cerevisiae deletion strains, locus YMR223W, strain ubp8, hits give low values 0.935 | [2] 0.929 | S. cerevisiae deletion strains, locus YMR307W, strain GAS1, hits give low values 0.986 | S. cerevisiae deletion strains, locus YNL067W, strain RPL9B, hits give low values 0.952 | S. cerevisiae deletion strains, locus YNL128W, strain TEP1, hits give low values 0.986 | [3] 0.883 | S. cerevisiae deletion strains, locus YNL183C, strain NPR1, hits give low values 0.916 | S. cerevisiae deletion strains, locus YNL233W, strain BNI4, hits give low values 0.92 | S. cerevisiae deletion strains, locus YNL250W, strain rad50, hits give low values 0.948 | S. cerevisiae deletion strains, locus YNL271C, strain bni1, hits give low values 0.966 | S. cerevisiae deletion strains, locus YNL298W, strain CLA4, hits give low values 0.981 | S. cerevisiae deletion strains, locus YNL322C, strain KRE1, hits give low values 0.997 | S. cerevisiae deletion strains, locus YNR052C, strain pop2, hits give low values 0.999 | S. cerevisiae deletion strains, locus YOL006C, strain TOP1, hits give low values 0.934 | S. cerevisiae deletion strains, locus YOL012C, strain htz1 1.73 | S. cerevisiae deletion strains, locus YOL147C, strain pex11, hits give low values 0.99 | S. cerevisiae deletion strains, locus YOR061W, strain CKA2, hits give low values 1 | S. cerevisiae deletion strains, locus YOR069W, strain VPS5, hits give low values 1 | S. cerevisiae deletion strains, locus YOR136W, strain idh2, hits give low values 0.973 | S. cerevisiae deletion strains, locus YOR144C, strain elg1, hits give low values 0.994 | S. cerevisiae deletion strains, locus YOR184W, strain ser1, hits give low values 0.875 | S. cerevisiae deletion strains, locus YOR231W, strain MKK1, hits give low values 0.989 | S. cerevisiae deletion strains, locus YOR316C, strain cot1, hits give low values 0.987 | S. cerevisiae deletion strains, locus YPL055C, strain LGE1, hits give low values 0.876 | S. cerevisiae deletion strains, locus YPL241C, strain CIN2, hits give low values 0.998 | S. cerevisiae deletion strains, locus YPL256C, strain CLN2, hits give low values 0.995 | S. cerevisiae deletion strains, locus YPR119W, strain clb2, hits give low values 0.999 | S. cerevisiae deletion strains, locus YPR141C, strain kar3, hits give low values 0.981 | S. cerevisiae deletion strains, locus YPR163C, strain tif3, hits give low values 0.996 | S. cerevisiae deletion strains, locus YPR167C, strain met16, hits give low values 0.992 | S. cerevisiae deletion strains, strain wtn01, hits give low values 0.927 | S. cerevisiae strains, strain wild type, hits give low values 0.925
active: S. cerevisiae deletion strains, locus YGR229C, strain SMI1, hits give low values 0.717 | S. cerevisiae deletion strains, locus YJR043C, strain POL32, hits give low values 0.83 | S. cerevisiae deletion strains, locus YLR418C, strain cdc73, hits give low values 0.732 | S. cerevisiae deletion strains, locus YNL307C, strain MCK1, hits give low values 0.894

NC1(C(=O)O)CCCCC1
inactive: S. cerevisiae deletion strains, locus YAL040C, strain CLN3, hits give low values 0.993 | S. cerevisiae deletion strains, locus YDR363W, strain ESC2, hits give low values 0.98 | S. cerevisiae deletion strains, locus YER002W, strain NOP16, hits give low values 1.01 | [1] 0.992 | [2] 0.995 | [3] 0.982 | S. cerevisiae deletion strains, locus YNL175C, strain NOP13, hits give low values 1.01 | S. cerevisiae deletion strains, locus YNL197C, strain WHI3, hits give low values 0.992 | S. cerevisiae deletion strains, locus YNL224C, strain SQS1, hits give low values 0.98 | S. cerevisiae deletion strains, locus YOR083W, strain WHI5 (second series), hits give low values 0.981
